PubChem BioAssay AID493214 (National Center for Advancing Translational Sciences (NCATS), 2011)
Active and inactive are the calls of the source. The call rests on the fitted dose curve; in most records, active means well fitted inhibition curve with a large enough effect; inactive means no such curve, though single readings can be large or run the other way.

Biological target: 4'-phosphopantetheinyl transferase Sfp (Bacillus subtilis) (UniProt P39135)
Experiment: Inhibitos of Bacillus subtilis Sfp phosphopantetheinyl transferase (PPTase): Dry Powder Followup
Details: purified Sfp PPTase enzyme assay, dry powder retest; series mostly up to 114 µM
Source text: The covalent attachment of a phosphopantetheinyl (4'-PP) arm to a variety of synthases and other proteins is a key posttranslational protein modification. The 4'-PP is installed on the proteins post-translationally from coenzyme A (CoA) on a conserved serine residue by action of phosphopantetheinyl transferase (PPTase) enzymes. Phosphopantetheinylation is essential for synthase activity, and removal of the PPTase gene precludes natural product synthesis in microorganisms, or in the case of fatty acid biosynthesis, renders the organism unviable. PPTase enzymes belong to a distinct structural superfamily. Within bacteria, these enzymes are grouped into two classes based upon primary structure, the AcpS-Type and Sfp-Type PPTases.
Sfp-type PPTases, corresponding to an activator of surfactin production in Bacillus subtilis, are responsible for modifying type I polyketide and nonribosomal peptide synthases of prokaryotes. Sfp-type PPTases are responsible for the activation of a variety of pathogen-associated virulence factors. […]
In search of small molecule Sfp-PPTase inhibitors, a fluorescence quenching assay was developed for detection of Bacillus subtilis Sfp-PPTase enzymatic activity in a miniaturized high-throughput format. […]
Inhibition of Sfp-PPTase was detected by recording the fluorescence intensity change over a 30-minute reaction period at a 525 nm excitation and 598 nm emission. […]
Three uL of reagents, consisting of buffer (in columns 3 and 4 as negative control) and Sfp-PPTase (in columns 1, 2, 5 - 48) were dispensed into 1,536-well Greiner black solid bottom plate. […] The plate was then centrifuged at 1000 rpm for 15 seconds, and the fluorescence intensity recorded on a ViewLux High-throughput CCD imager (Perkin-Elmer) using standard BODIPY optics (525 nm excitation and 598 nm emission). The plate was then incubated for 30 minutes, and a second read on the ViewLux was performed. The fluorescence intensity difference over the 30-minute period was used to calculate the respective reaction rate for each well.

4'-phosphopantetheinyl transferase Sfp (Bacillus subtilis), sequence (P39135 whole entry, looked up): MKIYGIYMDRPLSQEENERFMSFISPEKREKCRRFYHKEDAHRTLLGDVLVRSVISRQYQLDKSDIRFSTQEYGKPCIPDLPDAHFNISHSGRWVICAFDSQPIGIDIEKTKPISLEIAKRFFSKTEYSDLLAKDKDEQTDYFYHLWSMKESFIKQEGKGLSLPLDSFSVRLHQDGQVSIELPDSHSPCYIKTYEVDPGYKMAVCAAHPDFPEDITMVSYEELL

outcome, inactive:
Clc1ccccc1-c1nn2c(-c3ccncc3)nnc2s1
Cn1c(SCC(=O)c2cc3ccccc3o2)nnc1-c1ccccc1
O=c1[nH]c2ccccc2n2c(-c3ccccc3)nnc12
